Rows were chosen to be rich in hits. Some 2.9% of all compounds tested hit in one or more screens of this group.
KKLEB cytotox: counter-screen for CF NF-kB inhibitors: cytotoxicity; KKLEB CF airway cells viability, ATPlite luminescence, overnight; stronger effect = lower value; cells stimulated with P. aeruginosa culture filtrate; activity change (cytotoxicity), % at 5 µM; 360,000 compounds, 0.36% hits;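 active = corrected activity change at or below -50% at 5 µM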
TRPM1 prom inh: reduces MITF-dependent TRPM1 promoter luciferase signal. SK-MEL-5 TRPM1 promoter luciferase, 24 h. inhibition, % at 12.5 µM. 330,000 compounds, 0.83% hits. AID 488899;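 active = mean inhibition across replicates of 60% or more, whatever share of single replicates reaches that level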
Peg3 prom inh: Peg3 promoter activity inhibition | HeLa PEG-Prom luciferase reporter, luminescence, overnight | inhibition, % at 20 µM | 360,000 compounds, 1.7% hits;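 active = inhibition of at least 50% at 20 µM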
EBV LMP1 NFkB: reduces LMP1-driven NF-kappaB luciferase signal. LMP1-induced NF-kappaB luciferase reporter cells, luminescence. inhibition, % at 12.5 µM. 350,000 compounds, 0.69% hits. AID 504558; in the data active = inhibition above about 41%;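 note: 0% = neutral control wells and 100% = reference inhibitor control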
CF NFkB inh: inhibitors of cystic fibrosis induced NF-kB | inhibition, % at 5 µM | 360,000 compounds, 0.86% hits | KKLEB NF-kB-GFP reporter, PAF-induced, GFP fluorescence overnight;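 active = at least 50% inhibition at 5 µM, scaled per plate between neutral and stimulator controls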;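 note: PAF is a Pseudomonas aeruginosa culture filtrate used as stimulus; plate controls were PAF-stimulated DMSO wells for no effect and unstimulated DMSO wells for full effect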
Shn3 3UTR inh: inhibitors of Schnurri-3 3'UTR reporter in osteoblasts. Clone20 osteoblast Shn3 3'UTR firefly luciferase, 24 h. inhibition, % at 12.5 µM. 360,000 compounds, 0.52% hits. AID 588674;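 active = mean inhibition of at least 75% with every replicate also reaching 75%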;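 note: 0% = median of neutral control wells and 100% = pilot-screen positive control compound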
* = called active by the depositor; ? = inconclusive; . = no result shown.

SMILES | KKLEB cytotox | TRPM1 prom inh | Peg3 prom inh | EBV LMP1 NFkB | CF NFkB inh | Shn3 3UTR inh
COC(=O)c1cc(=O)n(Cc2cccs2)c(=Nc2ccccc2)s1 | -8.5 | 4.3 | 23.7 | -4.7 | 13.3 | 14.5
CN(C)CCOc1nc(-c2ccccc2)nc2c1oc1ccccc12 | -0.1 | 20.3 | 99.8* | -20.8 | -67.0 | -10.1
COc1ccc(C(=O)Nn2c(C)nc3ccccc3c2=O)cc1 | 6.0 | 3.7 | -5.0 | -11.2 | -11.6 | 13.8
Cc1ccc(C)c(N2C(=O)CC(Cc3ccccc3)C2=O)c1 (centres undefined) | -5.6 | 0.4 | 7.3 | 74.6* | 1.2 | 12.6
O=C(NC(Cc1c[nH]c2ccccc12)C(=O)Nc1ccc(F)c([N+](=O)[O-])c1)c1cccs1 (centres undefined) | -10.3 | -7.7 | 6.2 | 50.3* | -9.0 | 14.5
Cc1cccc(C)c1NC(=O)CN(C)CC(=O)Nc1ccccc1Oc1ccccc1 | -5.3 | -1.8 | 12.7 | 62.9* | -1.2 | -0.2
Cc1cc2c(cc1C)NC(=O)C(C)CN2 (centres undefined) | -11.5 | . | -364.4 | -44.4 | -15.5 | -77.1
CCN(CC)S(=O)(=O)c1ccc(C)c(NC(=S)N2CCN(c3ccccn3)CC2)c1 | -3.0 | 9.8 | 12.8 | 4.5 | 1.3 | 27.8
CC(C)C[C@@H](CN1CCC[C@@H]1CN1C(=S)NC[C@@H]1Cc1ccccc1)N1C[C@H](Cc2ccc(O)cc2)N(CC2CCCCCC2)C1=S | -18.4 | . | 44.4 | . | 45.3 | -19.3
Cc1ccc(-c2c[n+](Cc3cccc(Cl)c3)c3n2CCC3)cc1 | 3.2 | 67.4* | 24.2 | 6.0 | -7.6 | 46.7
COCc1cc([C@@H]2C[C@H]3CN(c4ccccc4)C(=O)[C@]34CCCN24)ccc1OC | 0.1 | -5.7 | 53.8* | 8.9 | 6.2 | -8.7
CCCC(c1nnnn1Cc1ccc(OC)cc1)N1CCN(c2ccccc2)CC1 (centres undefined) | -3.3 | -4.2 | 21.6 | 2.9 | -0.2 | 89.2*
Cc1cc(OCC(=O)OCC(=O)Nc2cc(S(=O)(=O)N3CCOCC3)ccc2Cl)ccc1Cl | -3.4 | -5.5 | -1.2 | -8.0 | 5.5 | -20.8
COc1ccc(C(=O)Nn2c(SCC(=O)NC3CCCCC3)nc3ccccc3c2=O)cc1 | 5.1 | 25.3 | 27.0 | 54.6* | 6.5 | 15.2
CCS(=O)(=O)N1CCC2(CC1)OCCN2S(=O)(=O)c1ccccc1 | -1.9 | . | 11.2 | -2.5 | 8.3 | -4.6
CC(=O)N(C1=C(N)C(=O)c2ccccc2C1=O)c1ccccc1 | 2.7 | 65.3* | 27.9 | -1.5 | -17.2 | 25.3
COc1cccc(C=NN(C)c2c([N+](=O)[O-])cc(C(F)(F)F)cc2[N+](=O)[O-])c1O | -8.8 | . | -23.1 | . | 11.7 | 2.1
COc1ccc(C(=O)/C=C/c2ccc(OCc3ccccc3)cc2)cc1CSCC(=O)O | -26.3 | 5.6 | 24.9 | 0.0 | 38.8 | 10.1
COc1cc(NC(=O)NCc2ccco2)ccc1-c1ccc(NC(=O)NCc2ccco2)cc1OC | -13.9 | ? | 25.8 | 0.9 | -3.8 | 82.7*
CCOC(=O)c1c(C)n(C)c2ccc(OC)c(NC(=O)CCN3CCC(Cc4ccccc4)CC3)c12 | 13.5 | -2.6 | -2.6 | 4.3 | 7.6 | 2.8
O=C(Nc1cccc(N2C(=O)C=CC2=O)c1)c1cccs1 | 0.9 | 72.8* | 92.1* | -1.4 | 39.5 | 21.6
COc1ccc(N2C(=O)C(=O)/C(=C(/O)c3ccc(C)cc3)C2c2cccnc2)cc1 (centres undefined) | 8.0 | -7.1 | -10.9 | 43.6* | -3.9 | -29.0
CC(C)(C)c1ccc(CC(=O)N2CCC2(C)C(=O)NCc2cccc3ccccc23)cc1 (centres undefined) | -15.6 | . | 52.1* | . | -2.3 | 7.8
CCOc1ccc(-c2cc(C(=O)NCCCn3ccnc3)c3cc(Br)ccc3n2)cc1 | -45.2 | ? | 106.0* | -8.7 | -166.9 | -4.2
COc1ccc([C@@H]2CC(=O)[C@@H]3CN(S(=O)(=O)c4ccc(Cl)cc4)[C@H](c4ccc(C)cc4)C[C@@H]3N2S(=O)(=O)c2ccccc2)cc1 | -2.9 | . | 14.1 | . | 15.0 | 4.8
SMILES | KKLEB cytotox | TRPM1 prom inh | Peg3 prom inh | EBV LMP1 NFkB | CF NFkB inh | Shn3 3UTR inh
COC(=O)C1=C(C)N(Cc2ccccc2)C(=NCc2ccc(OC)cc2)N[C@H]1c1cccc(F)c1 | -7.3 | ? | 101.8* | 19.0 | 31.9 | ?
CN(C)c1ccc(C=c2c3ccccc3n3c2cc(-c2ccc(Cl)cc2)[n+]3C)cc1 | -2.2 | 97.0* | 60.6* | 22.1 | -111.6 | ?
NC(Cc1cnc[nH]1)c1csc(Nc2ccc(C(F)(F)F)cn2)n1 (centres undefined) | -13.4 | . | 7.3 | . | 5.3 | -11.4
COCCN(C(=O)COC(=O)/C=C/c1ccc(Cl)c(Cl)c1)c1c(N)n(Cc2ccccc2)c(=O)[nH]c1=O | 2.2 | 11.8 | 4.7 | 11.0 | -4.6 | 12.3
CC[C@]12C(=O)N(C)C[C@H]([C@@H]3C(=O)N(C)C(=O)[C@@H]31)N2C(=O)c1ccccc1 | -10.6 | 7.1 | -3.9 | 1.3 | 8.0 | 3.7
CN(C)c1cccc(CNC(=O)c2ccc3sc([C@@H]4O[C@H](CO)[C@H](O)[C@H](O)[C@H]4O)nc3c2)c1 | -9.0 | . | 5.1 | . | 7.9 | 10.1
CC(=O)Nc1ccc(CN(C)c2c(C)nc3ccc(C(=O)NC4CCN(Cc5ccccc5)CC4)cn23)cc1 | -11.1 | . | 0.0 | . | 6.4 | -2.1
Nc1ccc(Oc2ccc3nc(-c4ccccc4)c(-c4ccccc4)nc3c2)cc1 | . | -7.9 | . | -42.9 | . | 6.5
CC(=O)OCCNc1cc(N2CCN(C)CC2)c2noc3c2c1C(=O)c1ccccc1-3 | -1.7 | . | 3.0 | -4.9 | -165.4 | -0.2
O=C(NCCc1c[nH]c2ccccc12)c1[nH]c(C(F)(F)F)nc1-c1ccccc1 | -1.6 | . | 18.5 | . | -3.9 | 27.3
Cc1sc2ncnc(N3CCN(S(=O)(=O)c4ccccc4)CC3)c2c1C | -5.0 | 1.7 | 30.9 | 6.4 | 9.1 | 94.0*
COc1ccccc1NC(=O)Nc1nc(C(N)C(C)C)cs1 (centres undefined) | -26.7 | . | -30.7 | . | 34.0 | -13.7
Cc1cn([C@H]2C[C@H](O)[C@@H](/C=C/C(=O)NCCN3CCOCC3)O2)c(=O)[nH]c1=O | -0.4 | . | 15.0 | . | -2.1 | -5.6
COc1cc(NC(=O)CN2C(=O)CN(C)C2=O)c(C)cc1[N+](=O)[O-] | -5.4 | 13.2 | 9.6 | -1.4 | -8.2 | 9.7
COc1ccc(CC(N)c2csc(NC(=O)Nc3ccc(OC)cc3)n2)cc1 (centres undefined) | -6.5 | . | 14.8 | . | -19.1 | 0.5
CCc1ccc2nc(N(CCCN(C)C)C(=O)c3ccc(S(=O)(=O)N(C)C4CCCCC4)cc3)sc2c1 | -24.9 | 95.6* | 79.0* | -4.9 | 20.5 | 23.8
Cc1cccc(C(=O)Nc2cccc(C(=O)N/N=C/c3ccncc3)c2)c1 | -16.5 | -26.4 | 2.5 | 2.7 | -1.6 | 7.1
COc1cc(C)cc(OC)c1OCC(=O)Nc1cc(C)on1 | -6.7 | -6.9 | 10.9 | -5.2 | -0.6 | 4.3
O=C(/C=C/c1ccc(OCc2ccccc2)c(OCc2ccccc2)c1)c1cccnc1 | -5.8 | 23.9 | 36.8 | -10.4 | -9.7 | 88.8*
Cc1ccc(-n2cc(CN3CCC(CO)(Cc4cccc(C(F)(F)F)c4)CC3)cn2)cc1 | -25.1 | 42.6 | 107.6* | 5.6 | 19.1 | 58.1

Screening results: PubChem, several laboratories
